IEC-6 tox – counter-screen for KLF5 inhibitors: cytotoxicity in IEC-6 cells; IEC-6 cytotoxicity, luminescence viability; inhibition, % at 5 µM; 290,000 tested, 0.78% active; in the data active = inhibition above about 22%;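 note: 0% = plate median of test compound wells and 100% = cytotoxic reference compound wells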
aSyn 5UTR inh – MLPCN primary screen, SNCA 5' untranslated region; inhibition, % (tested at 7.5 µM); 300,000 tested, 0.82% active; alpha-synuclein 5'UTR reporter, inhibitor activity; in the data active = inhibition above about 60%;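 note: H4 neuroglioblastoma cells stably carrying SNCA 5'UTR luciferase fusion; 0% = DMSO wells and 100% = positive control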
KLF5 inh – inhibitors of KLF5 expression. DLD-1 KLF5 promoter-luciferase reporter, luminescence. 290,000 tested, 0.23% active. inhibition, % at 5 µM;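 active = inhibition above a per-plate limit of that plate's mean compound inhibition plus 3 SD, cut at about 60% in these data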;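 note: 0% = DMSO wells and 100% = LY294002 at 200 µM; higher means less KLF5 promoter-driven luciferase light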
APP 5UTR inh – APP translation inhibition; SH-SY5Y APP 5'UTR-luciferase reporter, luminescence; inhibition, % at 2 µM; 190,000 tested, 0.82% active;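 active = inhibition above a set limit, derived from the sample mean plus 3 SD, cut at about 45% in these data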
BaF3 tox – reduces parental Ba/F3 cell viability, JAK2V617F counter-screen; 220,000 tested, 1.1% active; inhibition, % at 5.6 µM; AID 1486; CellTiter-Glo ATP luminescence;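 active = inhibition above a per-campaign cutoff, the mean inhibition of all tested compounds plus 3 SD, cut at about 27% in these data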;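 note: 0% = DMSO wells and 100% = JAK Inhibitor I control wells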
Ba/F3 V617F tox – reduce viability of Ba/F3 cells dependent on JAK2V617F. Ba/F3 EpoR-JAK2V617F viability, ATP luminescence. inhibition, % at 5.6 µM. 220,000 tested, 1.1% active;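 active = inhibition above the campaign mean plus 3 SD over all tested compounds, cut at about 24% in these data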;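 note: cytokine-independent growth of Ba/F3 cells driven by EpoR plus mutant JAK2; 0% = DMSO-treated cells and 100% = JAK inhibitor I control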
Numbers without * were called inactive; . = no result given. In the library only some 2.2% were active in any assay of this set; here they are far more common.

SMILES	IEC-6 tox	aSyn 5UTR inh	KLF5 inh	APP 5UTR inh	BaF3 tox	Ba/F3 V617F tox
CCCc1nc2oc3c(NCCCN(C)C)ncnc3c2c2c1CCCC2	-6	108*	-31	.	69*	68*
O=C(O)CC(CC(=O)Nc1ccc(-n2ccc(C(F)(F)F)n2)cc1)c1ccccc1 (stereo not drawn)	9	1	-14	.	0	2
CSc1ncccc1C(=O)OCC(=O)c1ccc(Br)s1	0	10	-69	-8	4	-3
Clc1ccc2nc(-c3ccccn3)c(Nc3ccc4c(c3)OCO4)n2c1	0	-47	-4	46*	5	0
CCc1nc(CN(C)C(=O)C2CCC(=O)N(Cc3cccc(F)c3)C2)no1 (stereo not drawn)	-2	-8	5	.	.	.
CSc1ccc(NC(=O)NCc2cccnc2)cc1	-2	-21	-48	.	.	.
C/C(=N/NC(=O)c1ccncc1)c1ccccc1	-5	-25	-19	.	.	.
Cc1ccc2cc(CN(CC(C)C)S(=O)(=O)c3cccc4nonc34)c(=O)[nH]c2c1	1	9	-2	.	.	.
Cc1cccc(NC(=S)N/N=C/c2c[nH]c3ccccc23)c1	12	-65	5	86*	-1	-5
CC(=O)O[C@@]12CO[C@@H]1C[C@H](O)[C@@]1(C)C(=O)[C@H](O)C3=C(C)[C@@H](OC(=O)[C@H](O)[C@@H](NC(=O)OC(C)(C)C)c4ccccc4)C[C@](O)([C@@H](OC(=O)c4ccccc4)[C@H]21)C3(C)C	87*	72*	68*	.	62*	73*
CCCC(C)NC(=S)NC(=O)c1cc(S(=O)(=O)N2CCOCC2)ccc1C (stereo not drawn)	-3	41	14	-18	4	-1
CCc1ccccc1OCC(=O)Nc1nc(-c2cccnc2)cs1	6	70*	13	6	9	0
O=C(CSc1ccc(-c2ccccn2)nn1)Nc1cccc(F)c1	5	-9	-21	.	.	.
O=C(OCC(F)(F)F)c1cccc(COc2ccc3ccccc3c2)c1	-1	107*	-4	44	2	2
O=c1nc(SCc2c(F)cccc2Cl)nc(-c2ccc(Cl)cc2)[nH]1	-5	-1	-21	.	40*	-2
Cc1nn(-c2ccccc2)c(C)c1NC(=O)COC(=O)Cc1cccc(C(F)(F)F)c1	.	0	.	.	.	.
CC1CSc2n(-c3cccc(C(F)(F)F)c3)cc(-c3ccccc3)[n+]21 (stereo not drawn)	7	-22	-12	-23	84*	56*
CC(C)C(=O)Nc1ccc(-c2nc3ncccc3o2)cc1	9	-9	-53	.	.	.
CCn1c2ccccc2c2cc(NC(=O)c3cc(OC)cc(OC)c3)ccc21	10	101*	-12	95*	6	1
NSc1nc(N)c2nc(-c3ccccc3)c(-c3ccccc3)nc2n1	1	24	-24	3	11	2
COCc1ccc(C(=O)N2CCCC(Nc3ccc4c(c3)OCCO4)C2)o1 (stereo not drawn)	0	4	-21	.	.	.
CCOC(=O)c1c(C)[nH]c(C(=O)Nc2ccc(NC(C)=O)cc2)c1C	4	89*	-13	13	8	4
CCOc1ccc2nc(NC(=O)c3ccc(OCC4CCCO4)cc3)sc2c1 (stereo not drawn)	-5	-99	-57	-78	60*	56*
CCOC(=O)CSc1nc(=O)n2cccc(C)c2n1	1	-11	-37	45*	7	5
CC(=O)Nc1ccc(NC(=O)c2ccnn2C)cc1	.	-57	.	.	.	.
SMILES	IEC-6 tox	aSyn 5UTR inh	KLF5 inh	APP 5UTR inh	BaF3 tox	Ba/F3 V617F tox
O=C(O)c1ccccc1Nc1cc(Cl)c2nonc2c1[N+](=O)[O-]	-4	-10	-10	.	.	.
Cc1sc2ncnc(N/N=C/c3cccc(O)c3)c2c1C	5	-75	-4	-39	0	2
CC1CCC(C(C)C)C(OCC[N+](C)(C)C)C1 (stereo not drawn)	4	-11	3	12	42*	37*
O=C(O)CCCCCNS(=O)(=O)c1cccc2c1C(=O)c1ccccc1C2=O	26*	3	-1	3	13	6
ClC(Cl)(c1nnnn1-c1ccccc1)c1nnnn1-c1ccccc1	-1	.	-34	44	2	-4
COc1ccccc1-n1cc([C@@H]2C[C@H]3CN(c4ccccc4)C(=O)[C@]34CCCN24)cn1	-2	-362	-17	95*	7	-1
CC1=C/C(=N\OS(=O)(=O)c2ccccc2)C(C)=CC1=O	-7	.	-53	95*	100*	97*
CCc1nc(SCC#N)c(C#N)cc1C	2	69*	-18	1	4	0
O=C(Nc1ccc2c(c1)OCCO2)NC1(C(F)(F)F)Oc2ccccc2O1	-4	62*	-31	1	7	9
O=C(CN(C1CCCCC1)S(=O)(=O)c1ccc(F)cc1)NCc1ccncc1	-3	-9	-4	1	0	10
O=C(c1ccoc1)N1CCC2(CCCN(Cc3ccc(F)c(F)c3)C2)C1 (stereo not drawn)	7	-44	-5	.	.	.
COc1ccc(OC)c(C(=O)NC2CC(C)(C)Cc3c2cnn3-c2ccccc2)c1 (stereo not drawn)	-4	67*	-8	.	.	.
O=C(O)c1cc(N2C(=O)CCC2=O)ccc1Cl	-12	3	-2	.	.	.
CCN1CCN(CCCN(Cc2ccco2)C(=S)Nc2ccc(Cl)cc2)CC1	-2	-13	-6	-14	29*	36*
Cc1ccc(C)c(Nc2c([N+](=O)[O-])cc(C(=O)N3CC(=O)Nc4ccccc43)cc2[N+](=O)[O-])c1	3	78*	-2	3	2	-2
O=C(N/N=C/c1c[nH]c2ccccc12)C1COc2ccccc2O1 (stereo not drawn)	-4	76*	4	26	2	2
CCOC(=O)c1ccc(-n2c(CN3CCC(O)CC3)nc3ccc([N+](=O)[O-])cc3c2=O)cc1	-10	-21	2	1	5	2
CN(C)CCCN(C(=O)CCOc1ccccc1)c1nc2ccc(F)cc2s1	1	.	-11	33	8	26*
COc1ccc(-c2cnc3ccccc3n2)cc1NC(=O)CNC(=O)c1ccccc1	6	-48	-123	.	.	.
O=C1C(=O)c2ccc(-c3ccccc3)cc2-c2ccccc21	2	119*	-14	-10	1	-1
O=C(N/N=C/c1ccc(F)cc1)c1ccc(OCc2ccccc2)cc1	-6	14	-12	.	49*	4
CC[C@@H](C)[C@H](CNC)NC[C@@H](Cc1cccc2ccccc12)NCCc1cccc(C(F)(F)F)c1	-6	125*	-14	.	.	.
FC(F)(F)c1ccc2c(c1)n(Cc1ccccc1)c1[n+]2CCCCC1	-3	15	-9	-5	35*	22
Cc1ccc(-c2csc(Nc3ccccn3)n2)cc1	2	-27	-9	.	.	.
O=[N+]([O-])c1c(Nc2ccccn2)cc(Cl)c2nonc12	63*	6	-13	.	-1	0

Bioassay records deposited in PubChem BioAssay by several laboratories.
